# Source: PubChem BioAssay (EPA / NIEHS)
# Where “and” joins values, the source holds several entries; their conditions need not be identical. Equal entries are not always repeated. Inconclusive results are not listed. More than one record can exist for a structure, and the calls need not agree. Calls of active or inactive are those of the source. The calls were made as follows, unless noted: active = hit-call score of the fitted dose curve at least 0.9, where 1 is the maximum; inactive = score below 0.9.
# Key:
# [1] = molecular target: Estrogen receptor beta (Homo sapiens) (UniProt Q92731); test: OT_ER_ERbERb_0480: Odyssey Thera (OT) 8-hour HEK293T Protein-Complementation Assay for Estrogen Receptor-beta/-beta Homodimer (AID 2283357; active = hit-call score of the fitted dose curve at least 0.9, where 1 is the maximum;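 also: active means signal gain over DMSO baseline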)
# Outline: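 Fluorescence gain from complemented reporter fragments on ER-beta LBD homodimer in HEK293T was quantified against DMSO controls after 8 h treatment, fixation in 4% formaldehyde and Draq5 staining.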
# [2] = BSK_3C_TissueFactor: BioMAP Diversity Plus: 3C Assay for Tissue Factor Biomarker Activity (AID 2282997); details: BioMAP 3C HUVEC, tissue factor biomarker readout; actives raise or lower the signal
# Outline: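 After a 24 h chemical exposure of primary human umbilical vein endothelial cells, Tissue Factor levels were quantified by ELISA.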
# [3] = BSK_3C_VCAM1: BioMAP Diversity Plus: 3C Assay for Vascular cell adhesion molecule 1 (VCAM1) Biomarker Activity (AID 2282999); details: BioMAP 3C HUVEC, VCAM1 ELISA, cytokine-stimulated; actives raise or lower the signal
# Outline: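 Vascular primary endothelium (human umbilical vein) was exposed to chemicals and assayed 24 h later. VCAM-1 levels came from ELISA, with DMSO serving as baseline for bidirectional fitting.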
# [4] = BSK_3C_Proliferation: Cell Proliferation Assessment in the BioMAP Diversity Plus: 3C Assay (AID 2283006); details: primary human endothelial cells (HUVEC);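 as to AC50: potency may reflect either rise or fall in cell number versus DMSO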
# Outline: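 HUVEC, sub-confluent; 48 h chemical exposure; 10% TCA fix, 0.1% SRB stain, A560 total protein. Gain or loss of signal fitted both directions vs DMSO control.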
# [5] = read-out: E-selectin (Homo sapiens) (UniProt P16581); test: BSK_3C_Eselectin: BioMAP Diversity Plus: 3C Assay for Eselectin Biomarker Activity (AID 2283015); details: primary human endothelial cells (HUVEC); actives raise or lower the signal
# Outline: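 ELISA read-out of E-selectin on endothelial monolayers after 24 h chemical treatment. Human umbilical vein primary cells served as the system, with DMSO defining baseline activity for bidirectional fitting.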
# [6] = read-out: Interleukin-1 alpha (IL1a), IL1A (gene 3552); test: BSK_BE3C_IL1a: BioMAP Diversity Plus: BE3C Assay for Interleukin-1 alpha (IL1a) Biomarker Activity (AID 2283016); details: primary human bronchial epithelial cells; actives raise or lower the signal
# Outline: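 ELISA read-out of IL-1a from human lung bronchial epithelial primary cells, 24 h post-dose. Gain or loss of signal fitted relative to DMSO negative control.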
# [7] = read-out: Monocyte Chemoattractant Protein-1 (MCP1), CCL2 (gene 6347); test: BSK_3C_MCP1: BioMAP Diversity Plus: 3C Assay for Monocyte Chemoattractant Protein-1 (MCP1) Biomarker Activity (AID 2283017); details: primary human endothelial cells (HUVEC); actives raise or lower the signal
# Outline: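 ELISA read-out of MCP-1 from human umbilical vein endothelial cell cultures harvested 24 h post-dosing. Gain or loss of signal was fitted relative to DMSO.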
# [8] = read-out: Interleukin-8 (IL8), CXCL8 (gene 3576); test: BSK_3C_IL8: BioMAP Diversity Plus: 3C Assay for Interleukin-8 (IL8) Biomarker Activity (AID 2283020); details: primary human endothelial cells (HUVEC); actives raise or lower the signal
# Outline: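 HUVEC, 3C stimulation; 24 h compound exposure; IL-8 read by ELISA; gain or loss of signal fitted relative to DMSO control.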
# [9] = BSK_3C_SRB: Viability Assessment in the BioMAP Diversity Plus: 3C Assay (AID 2283023); details: primary human endothelial cells (HUVEC);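 also: fitted both ways against DMSO so a hit may be signal rise or drop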
# Outline: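 Absorbance at 560 nm of sulforhodamine B-stained (0.1%) total protein served as a cytotoxicity readout in human umbilical vein endothelial cells, 24 h after chemical treatment. Signal was fitted bidirectionally relative to DMSO.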
# [10] = read-out: Matrix Metallopeptidase 1 (MMP1), MMP1 (gene 4312); test: BSK_BE3C_MMP1: BioMAP Diversity Plus: BE3C Assay for Matrix Metallopeptidase 1 (MMP1) Biomarker Activity (AID 2283024); details: primary human bronchial epithelial cells; actives raise or lower the signal
# Outline: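 ELISA read-out of MMP1 in human lung bronchial epithelial primary cultures, 24 h post-dose; bidirectional curve fit vs DMSO baseline, gain or loss of signal scored.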
# [11] = read-out: Pselectin, SELP (gene 6403); test: BSK_4H_Pselectin: BioMAP Diversity Plus: 4H Assay for Pselectin Biomarker Activity (AID 2283026); details: primary human endothelial cells (HUVEC); actives raise or lower the signal
# Outline: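 HUVEC, 24 h chemical exposure; P-selectin read by ELISA. Bidirectional curve fit vs DMSO baseline; gain or loss of signal scored.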
# [12] = BSK_4H_SRB: Viability Assessment in the BioMAP Diversity Plus: 4H Assay (AID 2283027); details: primary human endothelial cells (HUVEC);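 also: cells exposed to compound for 24 h before staining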;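 as to AC50: curves fitted both ways versus DMSO so AC50 may be loss or gain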
# Outline: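 Cytotoxicity readout: sulforhodamine B (0.1%) staining of total protein after 10% TCA fixation, measured at 560 nm in human umbilical vein endothelium at 24 h. DMSO set the baseline; fitting was bidirectional.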
# [13] = read-out: Collagen III, COL3A1 (gene 1281); test: BSK_hDFCGF_CollagenIII: BioMAP Diversity Plus: hDFCGF Assay for Collagen III Biomarker Activity (AID 2283056); details: primary human foreskin fibroblasts; actives raise or lower the signal
# Outline: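 ELISA read-out of collagen III from human skin fibroblast cultures sampled 24 h post-dosing. Values were derived by bidirectional fitting relative to the DMSO vehicle control.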
# [14] = read-out: Macrophage colony-stimulating factor (MCSF), CSF1 (gene 1435); test: BSK_hDFCGF_MCSF: BioMAP Diversity Plus: hDFCGF Assay for Macrophage colony-stimulating factor (MCSF) Biomarker Activity (AID 2283060); details: primary human foreskin fibroblasts; actives raise or lower the signal
# Outline: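 Primary human foreskin fibroblasts dosed with chemical; 24 h later, M-CSF quantified by ELISA; curves fitted in both directions vs DMSO negative control.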
# [15] = read-out: Interleukin-1 alpha (IL1a), IL1A (gene 3552); test: BSK_KF3CT_IL1a: BioMAP Diversity Plus: KF3CT Assay for Interleukin-1 alpha (IL1a) Biomarker Activity (AID 2283070); details: primary human keratinocytes with fibroblasts; actives raise or lower the signal
# Outline: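 Readout is IL-1a level by ELISA, compared bidirectionally with DMSO as baseline. Cells: human keratinocytes co-cultured with foreskin fibroblasts, harvested 24 h post-dose.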
# [16] = read-out: Matrix Metallopeptidase 9 (MMP9), MMP9 (gene 4318); test: BSK_KF3CT_MMP9: BioMAP Diversity Plus: KF3CT Assay for Matrix Metallopeptidase 9 (MMP9) Biomarker Activity (AID 2283074); details: primary human keratinocytes with fibroblasts; actives raise or lower the signal;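 as to AC50: MMP9 protein level quantified by ELISA in the co-culture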
# Outline: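 Values come from bidirectional fitting relative to DMSO of MMP-9 levels, which were measured by ELISA. Measurements were taken 24 h after chemical dosing of a keratinocyte and foreskin fibroblast co-culture.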
# [17] = read-out: Interleukin-1 alpha (IL1a), IL1A (gene 3552); test: BSK_LPS_IL1a: BioMAP Diversity Plus: LPS Assay for Interleukin-1 alpha (IL1a) Biomarker Activity (AID 2283080); details: primary human HUVEC with PBMC; actives raise or lower the signal
# Outline: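 ELISA read-out of IL-1 alpha from a human primary vascular co-culture (endothelium plus PBMC) under LPS, sampled 24 hours post-dosing. Activity was fitted in both directions relative to DMSO controls.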
# [18] = BSK_LPS_PGE2: BioMAP Diversity Plus: LPS Assay for Prostaglandin E2 (PGE2) Biomarker Activity (AID 2283082); details: primary human HUVEC with PBMC; actives raise or lower the signal
# Outline: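 ELISA read-out of PGE2 from human umbilical vein endothelial cells co-cultured with peripheral blood mononuclear cells under LPS, 24 h post-dose. Gain or loss of signal scored relative to DMSO baseline.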
# [19] = read-out: Tumor necrosis factor (Homo sapiens) (UniProt P01375); test: BSK_LPS_TNFa: BioMAP Diversity Plus: LPS Assay for Tumour Necrosis Factor alpha (TNFa) Biomarker Activity (AID 2283085); details: primary human HUVEC with PBMC; actives raise or lower the signal;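 as to AC50: TNFa protein level quantified by ELISA in the co-culture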
# Outline: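 HUVEC/PBMC co-culture, LPS-stimulated; 24 h post-dose; TNFa by ELISA; gain or loss of signal fitted bidirectionally vs DMSO baseline.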
# [20] = BSK_SAg_PBMCCytotoxicity: PBMC Cytotoxicity Assessment in the BioMAP Diversity Plus: SAg Assay (AID 2283093); details: primary human HUVEC with PBMC;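 also: PBMC viability measured as Alamar Blue reduction fluorescence at 546/580 nm; fitted both ways against DMSO so a hit may be loss or gain of signal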;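 as to AC50: PBMC superantigen activated with SEB plus TSST-1 one hour after compound addition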
# Outline: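 Alamar Blue reduction (6 h, 546/580 nm) reports PBMC cytotoxicity after 90 h superantigen activation (SEB, TSST-1; 20 ng/mL final each) with 1 h compound pre-treatment. Gain or loss of signal fitted versus DMSO.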
# Tumor necrosis factor (Homo sapiens), sequence (P01375 whole entry, looked up): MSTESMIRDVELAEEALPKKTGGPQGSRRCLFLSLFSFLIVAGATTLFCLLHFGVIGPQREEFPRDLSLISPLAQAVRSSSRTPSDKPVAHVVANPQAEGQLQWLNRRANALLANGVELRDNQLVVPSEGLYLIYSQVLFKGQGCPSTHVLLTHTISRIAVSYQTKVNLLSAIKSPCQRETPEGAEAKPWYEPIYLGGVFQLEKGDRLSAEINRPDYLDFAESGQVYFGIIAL
# E-selectin (Homo sapiens), sequence (P16581 whole entry, looked up): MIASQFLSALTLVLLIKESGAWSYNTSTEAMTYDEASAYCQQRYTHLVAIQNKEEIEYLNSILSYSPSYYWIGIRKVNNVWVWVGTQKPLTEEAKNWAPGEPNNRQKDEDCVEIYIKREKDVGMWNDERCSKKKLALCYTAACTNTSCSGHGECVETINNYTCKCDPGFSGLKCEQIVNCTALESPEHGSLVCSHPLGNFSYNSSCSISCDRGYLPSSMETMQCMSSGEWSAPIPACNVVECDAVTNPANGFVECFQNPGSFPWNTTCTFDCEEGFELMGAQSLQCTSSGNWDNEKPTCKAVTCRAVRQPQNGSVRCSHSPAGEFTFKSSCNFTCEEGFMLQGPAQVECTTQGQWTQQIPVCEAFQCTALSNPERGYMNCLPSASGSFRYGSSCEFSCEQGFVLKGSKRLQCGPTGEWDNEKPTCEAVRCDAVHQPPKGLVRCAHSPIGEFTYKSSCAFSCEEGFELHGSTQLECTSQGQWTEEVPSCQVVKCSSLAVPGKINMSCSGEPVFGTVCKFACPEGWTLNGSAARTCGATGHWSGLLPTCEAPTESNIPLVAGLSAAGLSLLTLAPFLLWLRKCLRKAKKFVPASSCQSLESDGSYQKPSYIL
# Estrogen receptor beta (Homo sapiens), sequence (Q92731 whole entry, looked up, the tested form may be a part): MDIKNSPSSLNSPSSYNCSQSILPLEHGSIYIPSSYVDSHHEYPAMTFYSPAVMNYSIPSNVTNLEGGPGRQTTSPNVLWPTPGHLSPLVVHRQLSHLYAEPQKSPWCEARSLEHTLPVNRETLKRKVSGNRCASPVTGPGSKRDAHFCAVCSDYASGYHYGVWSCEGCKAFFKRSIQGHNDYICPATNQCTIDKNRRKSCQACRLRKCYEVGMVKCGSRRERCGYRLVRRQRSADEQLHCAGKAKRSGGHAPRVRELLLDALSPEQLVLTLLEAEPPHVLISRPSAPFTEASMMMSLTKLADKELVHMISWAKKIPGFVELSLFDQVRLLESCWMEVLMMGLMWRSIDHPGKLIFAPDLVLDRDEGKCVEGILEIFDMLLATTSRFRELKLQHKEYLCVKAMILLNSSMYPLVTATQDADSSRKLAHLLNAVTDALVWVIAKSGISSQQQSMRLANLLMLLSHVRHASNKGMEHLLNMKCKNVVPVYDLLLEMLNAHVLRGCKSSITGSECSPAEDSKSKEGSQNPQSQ
smiles,measurement,setting,value
CCc1cccc(C)c1N(C(=O)CCl)[C@@H](C)COC,outcome,[1],inactive
c1ccc(P(c2ccccc2)c2ccccc2)cc1,AC50,[1],25.4 µM (active)
Nc1ccc(-c2ccc(N)c(N)c2)cc1N,AC50,[2],5.26 µM (active)
same,outcome,[3],inactive
same,outcome,[4],inactive
same,AC50,[5],8.29 µM (active)
same,outcome,[6],inactive
same,outcome,[7],inactive
same,outcome,[8],inactive
same,outcome,[9],inactive
same,outcome,[10],inactive
same,AC50,[11],24.9 µM (active)
same,outcome,[12],inactive
same,AC50,[13],20 µM (active)
same,AC50,[14],16.1 µM (active)
same,AC50,[15],15.8 µM (active)
same,AC50,[16],16.1 µM (active)
same,outcome,[17],inactive
same,outcome,[18],inactive
same,outcome,[19],inactive
same,outcome,[20],inactive
CC(C)(C)C(O)C(Oc1ccc(-c2ccccc2)cc1)n1cncn1 (stereo not given),outcome,[2],inactive
same,outcome,[3],inactive
same,AC50,[4],31 µM (active)
same,AC50,[5],29.9 µM (active)
same,outcome,[6],inactive
same,AC50,[7],32.1 µM (active)
same,outcome,[8],inactive
same,AC50,[9],31.7 µM (active)
same,outcome,[10],inactive
same,AC50,[11],29.7 µM (active)
same,AC50,[12],31.6 µM (active)
same,AC50,[13],24.9 µM (active)
same,outcome,[14],inactive
same,AC50,[15],33 µM (active)
same,AC50,[16],28 µM (active)
same,outcome,[17],inactive
same,outcome,[18],inactive
same,outcome,[19],inactive
same,outcome,[20],inactive
O=C(O)CCCc1ccc(N(CCCl)CCCl)cc1,AC50,[2],20 µM (active) and 12.3 µM (active)
same,AC50,[3],31.8 µM (active) and 28.7 µM (active)
same,AC50,[4],12.1 µM (active) and 6.56 µM (active)
same,AC50,[5],20 µM (active)
same,AC50,[6],20 µM (active)
same,AC50,[7],20 µM (active) and 28.2 µM (active)
same,outcome,[8],inactive
same,AC50,[9],20 µM (active)
same,outcome,[10],inactive
same,AC50,[11],13.6 µM (active) and 20 µM (active)
same,AC50,[12],20 µM (active)
same,AC50,[13],20 µM (active)
same,outcome,[13],inactive
same,AC50,[14],16.6 µM (active)
same,outcome,[14],inactive
same,AC50,[15],12.3 µM (active)
same,outcome,[15],inactive
same,AC50,[16],20 µM (active)
same,outcome,[16],inactive
same,AC50,[17],34.8 µM (active) and 20 µM (active)
same,outcome,[18],inactive
same,AC50,[19],26.5 µM (active)
same,outcome,[19],inactive
same,AC50,[20],20 µM (active)
same,outcome,[20],inactive
